Results filed as inconclusive are left out. Active and inactive are the calls of the source. Rule for the calls: active = hit-call score of the fitted dose curve at least 0.9, where 1 is the maximum; inconclusive = response in the unintended direction; inactive = score below 0.9.
assay: CCTE_Harrill_HTTr_CellCount_MCF7: CCTE's Cell Proliferation Assessment for the High-Throughput Transcriptomics (HTTr) Platform, Harrill Lab (AID 2284012);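 note: intended direction is loss of nuclei count meaning fewer cells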
How it was run: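 For this full-screen endpoint, MCF-7 cultures received eight compound dilutions for six hours. Well nuclei counts from Hoechst imaging were analyzed relative to DMSO.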

SMILES	outcome
CCCN(CCC)c1c([N+](=O)[O-])cc(C(C)C)cc1[N+](=O)[O-]	inactive
O=NN1CCCC1	inactive
c1ccc2c(c1)sc1ccccc12	inactive
O=P(OCC(Br)CBr)(OCC(Br)CBr)OCC(Br)CBr (stereo not given)	inactive
CCOS(=O)(=O)OCC	inactive
CC(C)(C)c1ccc(O)cc1	inactive
CC1(C)CN=C(NN=C(/C=C/c2ccc(C(F)(F)F)cc2)/C=C/c2ccc(C(F)(F)F)cc2)NC1	inactive
CC(Cc1ccc(OCC(=O)O)cc1)NCC(O)c1csc(C(F)(F)F)n1 (stereo not given)	inactive
CSC(C)(C)C=NO	inactive
Cc1cccc(N)c1	inactive
CCCCC(CC)COC(=O)c1c(Br)c(Br)c(Br)c(Br)c1C(=O)OCC(CC)CCCC (stereo not given)	inactive
CCOP(=S)(S)OCC	inactive
c1cc2c3c(cccc3c1)CC2	inactive
Nc1ccc([N+](=O)[O-])cc1Cl	inactive
CCCCOCC1CO1 (stereo not given)	inactive
COP(=O)(O)OC	inactive
CCCCN(CC)C(=O)SCCC	inactive
N#Cc1ccc(O)cc1	inactive
O=[N+]([O-])c1ccccc1	inactive
CCCCN(CCCC)N=O	inactive
Cc1c([N+](=O)[O-])cc2c(c1[N+](=O)[O-])C(C)(C)CC2(C)C	inactive
O=[N+]([O-])c1ccc(Cl)c(Cl)c1	inactive
CCN(CC)c1ccccc1	inactive
O=P1(N(CCCl)CCCl)NCCCO1 (stereo not given)	inactive
Cc1ccc(O)cc1C	inactive

Reference: PubChem BioAssay (EPA / NIEHS)
